PubChem BioAssay (NCATS)
Inconclusive results are not listed. Active and inactive are the calls of the source. Unless noted, calls follow the shape of the dose curve; as a rule, active = well fitted curve in either direction with a large enough effect (not every such curve was filed as active); inconclusive = small, poorly fitted or top-dose-only effect, or another doubt; inactive = flat fitted curve, though single readings scatter.

Columns and labels:
[1] = target: Lysosomal acid glucosylceramidase (Homo sapiens) (UniProt P04062); experiment: Glucocerebrosidase-p2 (AID 348; in the data active = potency below about 10 µM; also: potency is read from the fitted curve at half-maximal effect); settings: purified GBA, blue fluorogenic substrate, 40 min
Chain of Lysosomal acid glucosylceramidase (Homo sapiens) (P04062 whole entry, looked up): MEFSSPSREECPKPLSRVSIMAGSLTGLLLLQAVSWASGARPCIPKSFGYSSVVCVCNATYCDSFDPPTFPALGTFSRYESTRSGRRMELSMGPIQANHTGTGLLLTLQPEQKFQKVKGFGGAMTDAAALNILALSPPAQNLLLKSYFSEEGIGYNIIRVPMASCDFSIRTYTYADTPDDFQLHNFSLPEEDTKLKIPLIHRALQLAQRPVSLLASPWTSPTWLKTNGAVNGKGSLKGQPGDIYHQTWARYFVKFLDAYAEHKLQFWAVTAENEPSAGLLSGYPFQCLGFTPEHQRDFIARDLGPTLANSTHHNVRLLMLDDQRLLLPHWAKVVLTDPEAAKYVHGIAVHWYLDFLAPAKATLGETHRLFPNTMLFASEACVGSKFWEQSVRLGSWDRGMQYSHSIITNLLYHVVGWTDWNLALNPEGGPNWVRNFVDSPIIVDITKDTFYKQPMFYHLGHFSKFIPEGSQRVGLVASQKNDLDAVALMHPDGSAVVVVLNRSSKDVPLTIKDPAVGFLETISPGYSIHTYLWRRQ
Procedure, shortened: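 Compounds titrated from 0.6 nM upwards against 0.2 nM enzyme in pH 5.9 citric acid/KH2PO4, taurocholate, tween-20; blue fluorogenic substrate 80 uM, 40 min room temperature, stopped and read Ex 365/Em 440 for AC50.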

[2] = AP1 Signaling Pathway (AID 357); settings: ME-180 AP-1-bla reporter, EGF-induced, beta-lactamase ratio, 5 h; at 7.69 µM (top of the series) unless noted;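 also: ME-180 reporter cells stimulated with EGF at its EC50 level; % is scaled to controls: 0 for no effect and ±100 for the full control effect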
Procedure, shortened: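 AP-1-bla ME-180 cells, Opti-MEM + 0.5% dialyzed FBS, plated overnight 37 °C. Cpd titration + EC50 EGF, 5 h 37 °C. CCF4 2.5 h RT; ex 405, em 460/530 ratio → %activity, AC50.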

[3] = target: Cytochrome P450 1A2 (Homo sapiens) (UniProt P05177); experiment: p450-cyp1a2 (AID 410; calls by dose curve; also: potency is read from the fitted curve at half-maximal effect;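 as to activity change, negative = inhibition: -100% = full effect of reference inhibitor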); settings: recombinant CYP1A2, luciferin-ME demethylation, luminescence; series mostly up to 57 µM
Chain of Cytochrome P450 1A2 (Homo sapiens) (P05177 whole entry, looked up): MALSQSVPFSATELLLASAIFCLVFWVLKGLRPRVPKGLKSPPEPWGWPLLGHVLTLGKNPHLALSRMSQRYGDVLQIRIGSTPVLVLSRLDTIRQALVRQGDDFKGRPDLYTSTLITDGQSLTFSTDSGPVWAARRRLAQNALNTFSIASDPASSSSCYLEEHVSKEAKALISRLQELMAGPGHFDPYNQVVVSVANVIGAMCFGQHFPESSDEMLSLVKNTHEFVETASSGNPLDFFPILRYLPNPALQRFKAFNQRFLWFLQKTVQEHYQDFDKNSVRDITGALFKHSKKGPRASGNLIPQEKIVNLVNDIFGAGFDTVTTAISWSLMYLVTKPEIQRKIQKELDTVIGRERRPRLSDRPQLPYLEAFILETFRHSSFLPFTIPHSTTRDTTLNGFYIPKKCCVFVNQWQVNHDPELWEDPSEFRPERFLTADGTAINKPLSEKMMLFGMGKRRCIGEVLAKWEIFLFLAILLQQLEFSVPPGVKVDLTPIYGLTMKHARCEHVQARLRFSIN
Procedure, shortened: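 Inhibition was calculated relative to 57 uM furafylline (full inhibition). The reaction used human CYP1A2 at 20nM with Luciferin-ME at its Km, 100uM, driven by an NADPH-regenerating system for 60 min at room temperature.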

[4] = Stat Signaling Pathway (AID 446); settings: ME-180 SIE beta-lactamase reporter, IL-6 stimulated, 5 h; at 7.69 µM (top of the series) unless noted;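 also: ME-180 cervical cancer cells given 40 pM IL-6 alongside compound; SIE-controlled beta-lactamase reporter measured as 460/530 nm FRET emission ratio; % is scaled to controls: 0 for no effect and ±100 for the full control effect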
Procedure, shortened: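 IL-6/STAT signaling read in ME-180 cells via an SIE beta-lactamase reporter. Stimulus was 40 pM IL-6 (its AC50) for 5 hrs, so both activation and inhibition register.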

[5] = target: Glucocorticoid receptor (Homo sapiens) (UniProt P04150); experiment: GR-EFC Redistribution (AID 451; calls by dose curve; also: potency is read from the fitted curve at half-maximal effect); settings: CHO-K1 GR-EFC translocation, beta-gal luminescence, 2 h
Chain of Glucocorticoid receptor (Homo sapiens) (P04150 whole entry, looked up, the tested form may be a part): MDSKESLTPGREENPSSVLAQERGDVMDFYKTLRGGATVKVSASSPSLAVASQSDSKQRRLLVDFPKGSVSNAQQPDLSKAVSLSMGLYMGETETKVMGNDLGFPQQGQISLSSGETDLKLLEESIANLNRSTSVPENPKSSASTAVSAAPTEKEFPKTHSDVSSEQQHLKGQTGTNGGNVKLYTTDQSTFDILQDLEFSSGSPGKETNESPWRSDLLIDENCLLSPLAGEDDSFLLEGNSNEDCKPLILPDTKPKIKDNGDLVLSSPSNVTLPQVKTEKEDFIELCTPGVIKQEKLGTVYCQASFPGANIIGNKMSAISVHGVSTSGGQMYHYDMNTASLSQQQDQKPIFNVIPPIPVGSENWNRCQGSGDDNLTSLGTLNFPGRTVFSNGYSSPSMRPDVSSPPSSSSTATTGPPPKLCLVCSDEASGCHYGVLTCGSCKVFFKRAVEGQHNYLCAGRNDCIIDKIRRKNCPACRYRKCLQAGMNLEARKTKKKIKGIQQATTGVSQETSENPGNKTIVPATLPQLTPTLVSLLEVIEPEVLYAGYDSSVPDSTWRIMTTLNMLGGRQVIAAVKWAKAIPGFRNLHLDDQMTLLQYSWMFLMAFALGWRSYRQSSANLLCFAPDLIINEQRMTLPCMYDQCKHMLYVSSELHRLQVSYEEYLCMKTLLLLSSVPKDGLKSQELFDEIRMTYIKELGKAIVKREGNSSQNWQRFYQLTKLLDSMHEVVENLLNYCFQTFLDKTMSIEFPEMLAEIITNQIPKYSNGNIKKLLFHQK
Procedure, shortened: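 Translocation of GR-ED fusion to nuclear EA restores b-gal, read by luminescence after 1 h room-temperature detection. Engineered CHO-K1 biosensor cells, 1,000/well, exposed 2 h at 37 C to titrations up to 46 uM final.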

[6] = target: Mitogen-activated protein kinase 10 (Mus musculus) (UniProt Q61831); experiment: JNK3 AlphaScreen Assay (AID 530); settings: JNK3 lysate, c-Jun phosphorylation; series mostly up to 57.1 µM;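 also: kinase came from lysate of stimulated human HepG2 cells; signal reports phosphorylation of biotinylated GST-cJun 1-79 at Ser73 with 10 µM ATP; % is scaled to controls: 0 for no effect and ±100 for the full control effect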
Procedure, shortened: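 Room-temperature AlphaScreen kinase assay; pre-activated HepG2 lysate as JNK3 source, biotin-GST-cJun(1-79) substrate, 10 uM ATP, compound 15 min preincubation.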

[7] = target: 3',5'-cyclic-AMP phosphodiesterase 4B (Homo sapiens) (UniProt Q07343); experiment: qHTS Assay for Inhibitors of PDE-IV (AID 607; active = well fitted activation curve with a large enough effect in the main read-out, with a control signal flat, not every such curve was filed as active; also: % of control where 0% means no effect); settings: HEK293 ACTOne CNG channel cells, membrane potential fluorescence; series mostly up to 22.9 µM
Chain of 3',5'-cyclic-AMP phosphodiesterase 4B (Homo sapiens) (Q07343 whole entry, looked up): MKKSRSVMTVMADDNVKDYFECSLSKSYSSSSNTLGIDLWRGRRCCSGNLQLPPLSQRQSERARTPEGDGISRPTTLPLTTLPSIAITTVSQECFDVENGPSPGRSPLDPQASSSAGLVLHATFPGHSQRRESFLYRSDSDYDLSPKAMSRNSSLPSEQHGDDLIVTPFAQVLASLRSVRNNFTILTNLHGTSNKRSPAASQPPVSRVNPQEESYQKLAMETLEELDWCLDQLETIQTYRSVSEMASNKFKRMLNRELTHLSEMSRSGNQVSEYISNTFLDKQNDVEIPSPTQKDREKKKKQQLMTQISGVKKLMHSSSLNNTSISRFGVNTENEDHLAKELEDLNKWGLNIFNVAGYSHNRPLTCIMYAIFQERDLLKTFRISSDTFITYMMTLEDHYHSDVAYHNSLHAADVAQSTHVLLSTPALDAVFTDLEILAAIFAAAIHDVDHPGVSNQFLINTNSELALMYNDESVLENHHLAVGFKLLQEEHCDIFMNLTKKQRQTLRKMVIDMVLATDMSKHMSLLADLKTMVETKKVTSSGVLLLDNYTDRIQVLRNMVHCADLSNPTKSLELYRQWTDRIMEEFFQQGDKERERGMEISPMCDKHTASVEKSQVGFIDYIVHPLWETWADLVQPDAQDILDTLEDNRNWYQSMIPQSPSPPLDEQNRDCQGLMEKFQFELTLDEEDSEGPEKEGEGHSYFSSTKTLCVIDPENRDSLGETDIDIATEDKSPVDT
Procedure, shortened: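 Live HEK293 cells with a modified cyclic nucleotide-gated (CNG) channel report intracellular cAMP via membrane-potential dye fluorescence (ex 535/em 590 nm). Endogenous PDE-IV was targeted. Compounds were tested at up to 22.9 uM final; RO 20-1724 100 uM served as control.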

[8] = target: Cytochrome P450 2D6 (Homo sapiens) (UniProt P10635); experiment: qHTS Assay for Inhibitors and Substrates of Cytochrome P450 2D6 (AID 891; active = well fitted curve in the direction sought with a large enough effect; an effect the other way counts as inactive or inconclusive; also: potency is read from the fitted curve at half-maximal effect; nearly all actives have a fitted effect of over 60% in size); settings: recombinant CYP2D6, luciferin-ME EGE luminescence; series mostly up to 57.1 µM
Chain of Cytochrome P450 2D6 (Homo sapiens) (P10635 whole entry, looked up): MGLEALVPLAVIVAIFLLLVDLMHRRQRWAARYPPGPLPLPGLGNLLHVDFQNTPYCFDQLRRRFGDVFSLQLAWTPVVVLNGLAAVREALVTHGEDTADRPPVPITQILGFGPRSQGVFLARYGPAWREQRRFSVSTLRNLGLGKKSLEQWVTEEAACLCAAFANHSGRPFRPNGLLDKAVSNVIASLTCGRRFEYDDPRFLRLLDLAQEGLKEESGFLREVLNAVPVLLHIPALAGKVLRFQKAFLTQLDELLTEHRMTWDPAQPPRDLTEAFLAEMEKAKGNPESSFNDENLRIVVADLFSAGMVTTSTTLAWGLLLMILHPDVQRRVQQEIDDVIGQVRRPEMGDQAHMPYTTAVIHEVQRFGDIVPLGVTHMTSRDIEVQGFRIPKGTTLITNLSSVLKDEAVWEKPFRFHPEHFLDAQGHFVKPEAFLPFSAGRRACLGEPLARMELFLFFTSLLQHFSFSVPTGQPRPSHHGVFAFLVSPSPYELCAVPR
Procedure, shortened: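 Human CYP2D6 (5 nM) with 30 uM Luciferin-ME EGE (at Km) in 100 mM KPO4, compound preincubated 10 min, then NADPH regeneration system for 60 min at room temperature. Luciferin read by luminescence; normalized to 1.43 uM quinidine.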

[9] = qHTS Assay for Lipid Storage Modulators (AID 1519; calls by dose curve); settings: Drosophila S3 cells, BODIPY lipid droplet/cell ratio, laser cytometry, cells loaded with oleic acid; for activity change, negative = inhibition: at 57.5 µM (top of the series)
Procedure, shortened: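 Cells seeded at 5,000 per well were treated with compounds over a concentration series and loaded with oleic acid (400 uM, as added). Lipid droplet fluorescence (488 nm excitation, 500-530 nm channel) was read by laser-scanning cytometry and normalized to 20 uM Triacsin C.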

[10] = Primary qHTS for small molecule stabilizers of the endoplasmic reticulum resident proteome: Secreted ER Calcium Modulated Protein (SERCaMP) assay (AID 1508630; active = well fitted curve in the direction sought with a large enough effect; an effect the other way counts as inactive or inconclusive; also: % is scaled to controls: 0 for no effect and ±100 for the full control effect); settings: SH-SY5Y GLuc-SERCaMP (Gaussia luciferase released on ER calcium loss) secretion, thapsigargin, luminescence; series mostly up to 38.4 µM
Procedure, shortened: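 GLuc-SERCaMP-expressing SH-SY5Y cells, pretreated 16 h with compound, are challenged with thapsigargin to empty ER calcium stores; after 4 h, coelenterazine is added directly to the medium and luminescence is imaged.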

[11] = target: Cytochrome P450 3A4 (Homo sapiens) (UniProt P08684); experiment: qHTS Assay for Activators of Cytochrome P450 3A4 (AID 885; active = well fitted curve in the direction sought with a large enough effect; an effect the other way counts as inactive or inconclusive; also: nearly all actives have a fitted effect of over 65% in size); settings: recombinant CYP3A4, Luciferin-PPXE luminescence, 60 min; series mostly up to 57.1 µM
Chain of Cytochrome P450 3A4 (Homo sapiens) (P08684 whole entry, looked up): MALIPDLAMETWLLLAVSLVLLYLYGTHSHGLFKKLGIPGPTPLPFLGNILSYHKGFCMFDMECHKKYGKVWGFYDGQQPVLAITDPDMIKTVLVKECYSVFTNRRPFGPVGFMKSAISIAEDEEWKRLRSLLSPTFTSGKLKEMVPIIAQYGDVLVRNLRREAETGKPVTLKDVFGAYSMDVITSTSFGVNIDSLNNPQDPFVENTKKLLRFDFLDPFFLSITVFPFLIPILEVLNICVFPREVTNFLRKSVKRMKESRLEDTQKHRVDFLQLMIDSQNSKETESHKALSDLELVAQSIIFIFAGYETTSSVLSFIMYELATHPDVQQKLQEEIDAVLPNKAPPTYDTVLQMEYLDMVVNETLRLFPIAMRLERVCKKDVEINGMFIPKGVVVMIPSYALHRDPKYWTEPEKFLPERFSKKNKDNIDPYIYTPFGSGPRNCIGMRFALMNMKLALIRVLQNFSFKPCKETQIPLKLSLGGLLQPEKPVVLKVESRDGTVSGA
Procedure, shortened: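 Quantitative HTS format: compounds preincubated with 20nM human CYP3A4 and Luciferin-PPXE substrate at KM, reaction started by NADPH regeneration, stopped after 60 min, luciferase luminescence read 20 min later.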

[12] = qHTS Assay for Identification of Small Molecule Agonists for Hypoxia Response Element Signaling Pathway (AID 914; active = well fitted activation curve with a large enough effect in the signal ratio, with a control signal flat, not every such curve was filed as active; the % refers to the signal ratio; also: % of control where 0% means no effect); settings: ME-180 (cervical carcinoma) HRE-bla reporter, beta-lactamase ratio, CoCl2, 17 h; activation: stronger effect = higher value
Procedure, shortened: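 A beta-lactamase reporter under hypoxia response element control in ME-180 cells served as the system. Compound titrations plus EC50 CoCl2 ran 17 h at 37 degrees Celsius; AC50 values were fitted from %Activity.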

[13] = target: Cytochrome P450 2C19 (Homo sapiens) (UniProt P33261); experiment: qHTS Assay for Inhibitors and Substrates of Cytochrome P450 2C19 (AID 899; active = well fitted curve in the direction sought with a large enough effect; an effect the other way counts as inactive or inconclusive; also: potency is read from the fitted curve at half-maximal effect; nearly all actives have a fitted effect of over 60% in size); settings: recombinant CYP2C19, luciferin-H EGE luminescence; series mostly up to 57.1 µM
Chain of Cytochrome P450 2C19 (Homo sapiens) (P33261 whole entry, looked up): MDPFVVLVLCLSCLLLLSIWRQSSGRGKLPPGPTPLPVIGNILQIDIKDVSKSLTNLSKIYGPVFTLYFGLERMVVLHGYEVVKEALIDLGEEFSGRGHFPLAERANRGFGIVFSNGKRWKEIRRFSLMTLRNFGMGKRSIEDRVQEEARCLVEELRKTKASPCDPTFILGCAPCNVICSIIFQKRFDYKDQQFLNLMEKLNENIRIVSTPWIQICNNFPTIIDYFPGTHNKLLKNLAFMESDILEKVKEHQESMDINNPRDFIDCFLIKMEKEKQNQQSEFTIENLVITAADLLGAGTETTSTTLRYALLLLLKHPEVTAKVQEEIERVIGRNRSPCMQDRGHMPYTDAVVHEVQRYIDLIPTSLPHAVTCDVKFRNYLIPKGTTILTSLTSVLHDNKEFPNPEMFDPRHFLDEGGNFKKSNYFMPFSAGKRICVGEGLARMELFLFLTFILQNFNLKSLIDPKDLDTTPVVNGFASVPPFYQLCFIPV
Procedure, shortened: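 5nM enzyme + 10uM Luciferin-H EGE (=KM), 50mM KPO4; cpd pin-transferred, 10 min 37C; NADPH regen, 60 min 37C; stopped w/ luciferin detection reagent, 20 min; luminescence. Normalized to 57uM ketoconazole (AC100).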

[14] = measured here: cell count channel max response
[15] = measured here: lipid channel max response

Row | Structure (SMILES) | Potency [1] | activity change, negative = inhibition [2] | Potency [3] | activity, negative = inhibition [4] | Potency [5] | Potency [6] | Potency [7] | Potency [8] | activity change, negative = inhibition [9] | max response [9, 14] [%] | max response [9, 15] [%] | outcome [10] | Potency [11] | activation [12] | Potency [13]
1 | COc1ccccc1CN1CCCC2(CCN(C(C)=O)CC2)C1 | > 11.4 µM (inactive) | 0.608% (inactive) | 25.1 µM (active) | 9.98% (inactive) | > 46 µM (inactive) | inactive | inactive | 3.16 µM (active) | 0.567% (inactive) | 7.93 | 13 | inactive |  |  | 
2 | COc1ccccc1CN1CCCC2(CCN(C(=O)c3csnn3)CC2)C1 | > 11.4 µM (inactive) | 3.73% (inactive) | inactive | 0.773% (inactive) | > 46 µM (inactive) | inactive | inactive |  | 6.98% (inactive) | 9.62 | 21.2 | inactive | inactive | 12.1% (inactive) | 
3 | CC(C)CN1CCC2(CC1)CCN(C(=O)c1cccc(F)c1)CC2 | > 11.4 µM (inactive) | -11.3% (inactive) | inactive | 0.382% (inactive) | > 46 µM (inactive) | inactive | inactive | 5.01 µM (active) | 0.839% (inactive) | 1.53 | 2.51 | inactive |  |  | 
4 | COC(=O)N1CCC2(CCN(Cc3ccccc3OC)CC2)CC1 | > 11.4 µM (inactive) | 8.84% (inactive) | inactive | -8.38% (inactive) | > 46 µM (inactive) | inactive | inactive | 2 µM (active) | 2.37% (inactive) | 6.33 | 9.77 | inactive |  | 2.91% (inactive) | 
5 | O=C(Oc1ccccc1)N1CCC2(CCCN(c3ccccn3)C2)CC1 | > 11.4 µM (inactive) | -14.7% (inactive) | 20 µM (active) | 2.71% (inactive) | > 46 µM (inactive) | inactive | inactive |  | 1.87% (inactive) | -15.5 | -9.96 | inactive | inactive |  | 7.94 µM (active)
